Results as given in PubChem BioAssay.
For some assays here: Results with a measured potency or affinity are listed apart. Active and inactive are the calls of the source. Unless noted, no rule for the calls is given here.

What was measured:
[1] = antimalarial activity against Dd2 strain (AID 2302;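 active = growth inhibition above 50% at the single 2 µM test dose, taken to imply half-maximal potency below 2 µM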;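 also: 0% = DMSO untreated growth and 100% = chloroquine plus artemisinin killed control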); conditions: P. falciparum Dd2 in RBCs, LDH growth readout, 72 h; at 2 µM; hits give high values
[2] = HepG2 cytotoxicity, primary screen, cytotoxicity control for P. falciparum antimalarial project, cell-based, ATP luminescence (AID 2303;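 active = inhibition above 50%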;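 also: 0% = DMSO wells and 100% = digitonin-killed cells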); conditions: HepG2 viability, 24-48 h, at 10 µM, hits give high values
[3] = target: L-lactate dehydrogenase (Plasmodium falciparum (isolate CDC / Honduras)) (UniProt Q27743); assay: PfLDH activity inhibition – cell lysate, 3D7 strain, counter-screen for P. falciparum growth inhibition project (AID 2304);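 also: 0% = vehicle and 100% = reference inhibitor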; conditions: P. falciparum 3D7 crude extract, LDH APAD/NBT absorbance; at 2 µM; hits give high values
Chain of L-lactate dehydrogenase (Plasmodium falciparum (isolate CDC / Honduras)) (Q27743 whole entry, looked up): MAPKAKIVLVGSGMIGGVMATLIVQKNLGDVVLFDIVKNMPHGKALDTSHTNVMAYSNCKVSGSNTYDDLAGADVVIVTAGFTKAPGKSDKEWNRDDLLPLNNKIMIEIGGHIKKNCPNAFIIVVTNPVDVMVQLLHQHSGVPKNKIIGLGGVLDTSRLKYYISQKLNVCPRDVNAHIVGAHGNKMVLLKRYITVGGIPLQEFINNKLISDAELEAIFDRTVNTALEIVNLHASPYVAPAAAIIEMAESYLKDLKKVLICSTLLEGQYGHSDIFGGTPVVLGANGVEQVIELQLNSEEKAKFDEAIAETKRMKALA

[4] = inhibition of 3D7 malaria parasite growth – strain 3D7 (AID 2306);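 also: 0% = DMSO wells and 100% = chloroquine plus artemisinin control wells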; conditions: P. falciparum 3D7 erythrocytic growth, LDH absorbance, 72 h; at 2 µM; hits give high values
[5] = target: Calcium-dependent protein kinase 1 (Plasmodium falciparum (isolate 3D7)) (UniProt P62344); assay: PfCDPK1 kinase inhibitors, biochemical, TCAMS library (AID 1159585; cut-off not given, nearly all actives have IC50 up to about 0.98 µM;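 also: inhibitors leave more ATP so luminescence rises with inhibition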); conditions: recombinant PfCDPK1, Kinase-Glo ATP depletion luminescence
Chain of Calcium-dependent protein kinase 1 (Plasmodium falciparum (isolate 3D7)) (P62344 whole entry, looked up): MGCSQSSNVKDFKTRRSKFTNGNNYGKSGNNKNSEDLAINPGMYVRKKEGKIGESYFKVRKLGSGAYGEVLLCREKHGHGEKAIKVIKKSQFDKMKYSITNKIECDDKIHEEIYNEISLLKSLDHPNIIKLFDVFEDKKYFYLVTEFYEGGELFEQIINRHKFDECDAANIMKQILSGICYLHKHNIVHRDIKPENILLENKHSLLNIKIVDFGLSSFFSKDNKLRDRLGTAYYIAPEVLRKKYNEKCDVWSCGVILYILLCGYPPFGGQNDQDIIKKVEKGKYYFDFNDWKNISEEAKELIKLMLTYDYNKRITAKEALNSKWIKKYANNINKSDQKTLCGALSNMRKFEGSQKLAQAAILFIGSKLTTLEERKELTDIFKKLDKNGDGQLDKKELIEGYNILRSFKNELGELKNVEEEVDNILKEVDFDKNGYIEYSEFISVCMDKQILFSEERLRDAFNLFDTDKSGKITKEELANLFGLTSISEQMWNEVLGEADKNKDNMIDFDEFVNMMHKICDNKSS

[6] = target: Plasmodium falciparum protein kinase 6 (PK6, PF3D7_1337100) (UniProt Q8IDW1); assay: PfPK6 kinase inhibitors, biochemical, TCAMS library (AID 1159586); conditions: recombinant PfPK6, Kinase-Glo ATP depletion luminescence
Chain of Plasmodium falciparum protein kinase 6 (PK6, PF3D7_1337100) (Q8IDW1 1-305): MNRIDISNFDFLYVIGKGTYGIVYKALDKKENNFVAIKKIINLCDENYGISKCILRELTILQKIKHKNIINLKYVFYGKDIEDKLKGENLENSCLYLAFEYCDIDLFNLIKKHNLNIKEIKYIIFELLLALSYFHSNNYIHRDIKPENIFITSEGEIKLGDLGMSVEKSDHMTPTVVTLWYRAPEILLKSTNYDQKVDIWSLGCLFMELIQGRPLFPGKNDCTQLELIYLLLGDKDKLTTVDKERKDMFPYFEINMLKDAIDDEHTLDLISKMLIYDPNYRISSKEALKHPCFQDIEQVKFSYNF

[7] = target: Protein kinase 7 (PK7), Plasmodium falciparum 3D7 (PF3D7_0213400) (UniProt Q7YTF7); assay: inhibition of Plasmodium PK7 catalytic activity – biochemical, TCAMS antimalarial set, Kinase-Glo luminescence (AID 1159587); conditions: recombinant PfPK7, Kinase-Glo ATP depletion luminescence
Chain of Protein kinase 7 (PK7), Plasmodium falciparum 3D7 (PF3D7_0213400) (Q7YTF7 1-343): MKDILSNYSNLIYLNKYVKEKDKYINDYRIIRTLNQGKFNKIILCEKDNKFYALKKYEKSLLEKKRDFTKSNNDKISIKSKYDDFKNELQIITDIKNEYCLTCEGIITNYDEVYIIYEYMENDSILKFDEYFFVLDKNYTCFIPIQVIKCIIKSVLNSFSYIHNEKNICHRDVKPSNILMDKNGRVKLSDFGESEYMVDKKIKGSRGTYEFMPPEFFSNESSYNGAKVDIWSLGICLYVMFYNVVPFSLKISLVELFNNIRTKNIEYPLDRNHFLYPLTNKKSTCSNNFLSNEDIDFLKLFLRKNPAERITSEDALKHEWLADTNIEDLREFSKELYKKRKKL

[8] = target: Calcium-dependent protein kinase 4 (Plasmodium falciparum (isolate 3D7)) (UniProt Q8IBS5); assay: PfCDPK4 kinase inhibitors, biochemical, TCAMS library (AID 1159588; cut-off not given, nearly all actives have IC50 up to about 0.91 µM); conditions: recombinant PfCDPK4, Kinase-Glo ATP depletion luminescence
Chain of Calcium-dependent protein kinase 4 (Plasmodium falciparum (isolate 3D7)) (Q8IBS5 whole entry, looked up): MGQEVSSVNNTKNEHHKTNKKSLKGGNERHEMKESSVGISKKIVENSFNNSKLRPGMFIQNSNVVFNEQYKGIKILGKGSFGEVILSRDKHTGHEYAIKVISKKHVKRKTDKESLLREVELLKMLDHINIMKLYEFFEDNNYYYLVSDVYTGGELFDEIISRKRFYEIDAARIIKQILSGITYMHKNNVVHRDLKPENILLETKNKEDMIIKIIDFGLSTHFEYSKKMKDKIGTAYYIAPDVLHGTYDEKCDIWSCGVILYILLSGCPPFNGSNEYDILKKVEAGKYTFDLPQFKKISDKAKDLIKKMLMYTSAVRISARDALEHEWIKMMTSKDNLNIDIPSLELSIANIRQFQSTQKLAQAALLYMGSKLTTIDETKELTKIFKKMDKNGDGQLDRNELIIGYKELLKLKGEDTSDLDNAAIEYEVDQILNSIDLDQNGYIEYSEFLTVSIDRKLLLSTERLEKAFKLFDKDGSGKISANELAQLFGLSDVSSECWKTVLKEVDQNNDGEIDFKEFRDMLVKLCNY

CCOC(=O)c1c(C)n(-c2ccccc2)c2ccc(O)cc12
inactive: inhibition [2] -7% | inhibition [3] -4% | outcome [5] | outcome [6] | outcome [7] | outcome [8]
active: growth inhibition [1] 87% | growth inhibition [4] 101%

CN1CC[C@@H](Oc2cc(CNC(=O)c3ccc(-c4ccc(Cl)cc4)s3)ccc2C(F)(F)F)C1
inactive: inhibition [2] 40% | inhibition [3] 2% | outcome [5] | outcome [6] | outcome [7] | outcome [8]
active: growth inhibition [1] 64% | growth inhibition [4] 93%

COc1ccc(-c2cc3ncn(CC(=O)N4CCN(c5cccc(OC)c5)CC4)c(=O)c3s2)cc1
inactive: growth inhibition [1] 26% | inhibition [2] 49% | inhibition [3] -7% | outcome [5] | outcome [6] | outcome [7] | outcome [8]
active: growth inhibition [4] 84%

COc1ccccc1/C=C/C(=O)N(C)C1CCN(CCCCCNC(=O)/C=C/c2ccc(Cl)c(Cl)c2)C1 (stereo not given)
active: growth inhibition [4] 94%
inactive: growth inhibition [1] 14% | inhibition [2] 10% | inhibition [3] -14% | outcome [5] | outcome [6] | outcome [7] | outcome [8]

CCc1ccc(C2CCN(CCCCNC(=O)c3ccc(NC(=O)c4ccc(Cl)cc4)cc3)CC2)c(OC(C)=O)c1
inactive: inhibition [2] 48% | inhibition [3] 0% | outcome [5] | outcome [6] | outcome [7] | outcome [8]
active: growth inhibition [1] 100% | growth inhibition [4] 91%

CCOc1c(CNCCCNc2nc3ccccc3[nH]2)cc(I)cc1OC
inactive: growth inhibition [1] 4% | inhibition [2] 42% | inhibition [3] 1% | outcome [5] | outcome [6] | outcome [7] | outcome [8]
active: growth inhibition [4] 100%

O=C(Nc1ccnc(N2CCCN(Cc3cccc(O)c3)CC2)c1)c1ccc(F)cc1
inactive: growth inhibition [1] 3% | inhibition [2] 12% | inhibition [3] 4% | outcome [5] | outcome [6] | outcome [7] | outcome [8]
active: growth inhibition [4] 90%

N#Cc1ccc(-c2ccc(OCC(O)CN3CCCN(C(=O)C(c4ccc5c(c4)OCO5)N4CCN(C/C=C/c5ccccc5)CC4)CC3)cc2)cc1 (stereo not given)
active: growth inhibition [1] 77% | growth inhibition [4] 99%
inactive: inhibition [2] 25% | inhibition [3] 3% | outcome [5] | outcome [6] | outcome [7] | outcome [8]

Cc1cccc2[nH]c(-c3ccc(-c4ccc(NC(=O)Nc5cccc(C#N)c5)cc4)cc3)nc12
inactive: inhibition [2] 28% | inhibition [3] 6% | outcome [5] | outcome [6] | outcome [7] | outcome [8]
active: growth inhibition [1] 100% | growth inhibition [4] 101%

CC(=O)Nc1cc(C(=O)Nc2cccc(-c3csc(-c4nc5ccccc5[nH]4)c3)c2)ccc1C
inactive: inhibition [2] 31% | inhibition [3] 3% | outcome [5] | outcome [6] | outcome [7] | outcome [8]
active: growth inhibition [1] 66% | growth inhibition [4] 94%

CN1CCC(N2CCN(Cc3ccc(-c4ccc(-c5nc6ccc(F)cc6[nH]5)s4)cc3)CC2)CC1
inactive: inhibition [3] 3% | outcome [5] | outcome [6] | outcome [7] | outcome [8]
active: growth inhibition [1] 100% | inhibition [2] 62% | growth inhibition [4] 100%

COc1ccccc1Cn1ccnc1SCC(=O)Nc1cccc(C(F)(F)F)c1
inactive: inhibition [2] -6% | inhibition [3] -2% | outcome [5] | outcome [6] | outcome [7] | outcome [8]
active: growth inhibition [1] 73% | growth inhibition [4] 86%

Cc1ccc(CN2CCCN(Cc3cccc(C(=O)Nc4ccc(C(C)(C)C)cc4)c3)CC2)s1
active: growth inhibition [4] 85%
inactive: growth inhibition [1] 4% | inhibition [2] 31% | inhibition [3] -5% | outcome [5] | outcome [6] | outcome [7] | outcome [8]

CNc1ccc(CNCc2ccc(-c3ccc(-c4nc5c(C)cccc5[nH]4)s3)cc2)cc1
inactive: inhibition [2] 29% | inhibition [3] -5% | outcome [5] | outcome [6] | outcome [7] | outcome [8]
active: growth inhibition [1] 94% | growth inhibition [4] 101%

CC(=O)C=C1CC(=O)N(C[C@@H](O)[C@H]2O[C@@H]3OC(C)(C)O[C@@H]3[C@H]2O)c2ccccc2N1
inactive: growth inhibition [1] 2% | inhibition [2] -8% | inhibition [3] 3% | outcome [5] | outcome [6] | outcome [7] | outcome [8]
active: growth inhibition [4] 90%

CCCC(CC)n1ccc2c3c(N)nc(N)nc3ccc21 (stereo not given)
inactive: inhibition [3] 0% | outcome [5] | outcome [6] | outcome [7] | outcome [8]
active: growth inhibition [1] 97% | inhibition [2] 67% | growth inhibition [4] 94%

COc1ccc2nc(C)cc(NN=Cc3ccncc3)c2c1
inactive: inhibition [2] 6% | inhibition [3] 1% | outcome [5] | outcome [6] | outcome [7] | outcome [8]
active: growth inhibition [1] 68% | growth inhibition [4] 102%

C/C=C/COc1ccc(-c2c(C)[nH]c(C)c(Cl)c2=O)cc1
inactive: inhibition [2] 0% | inhibition [3] 2% | outcome [5] | outcome [6] | outcome [7] | outcome [8]
active: growth inhibition [1] 97% | growth inhibition [4] 97%

Cc1cc(N[C@@H](Cc2ccccc2)C(=O)NCc2cccc(F)c2)nc(NCC2CCCCC2)n1
inactive: growth inhibition [1] 42% | inhibition [2] 43% | inhibition [3] -2% | outcome [5] | outcome [6] | outcome [7] | outcome [8]
active: growth inhibition [4] 101%

CCN1CCC(N(CCCCCCCCc2ccc(C(F)(F)F)cc2)C(=O)Cn2c(CCc3cccc(F)c3F)cc(=O)c3ccccc32)CC1
active: growth inhibition [1] 65% | inhibition [2] 89% | growth inhibition [4] 88%
inactive: inhibition [3] 2% | outcome [5] | outcome [6] | outcome [7] | outcome [8]

CCC(C)(C)C1CCc2[nH]c3ccccc3c(=O)c2C1 (stereo not given)
active: growth inhibition [1] 96% | growth inhibition [4] 97%
inactive: inhibition [2] 16% | inhibition [3] -4% | outcome [5] | outcome [6] | outcome [7] | outcome [8]

O=C(Nc1ccc(Cl)c(Cl)c1)Nc1cc(C(F)(F)F)ccc1Cl
inactive: inhibition [2] -1% | inhibition [3] -4% | outcome [5] | outcome [6] | outcome [7] | outcome [8]
active: growth inhibition [1] 85% | growth inhibition [4] 101%

COc1ccc(CN2CCC(CNCCc3ccccc3Oc3ccccc3)CC2)cc1
active: growth inhibition [1] 56% | inhibition [2] 99% | growth inhibition [4] 85%
inactive: inhibition [3] 0% | outcome [5] | outcome [6] | outcome [7] | outcome [8]

NOCCCOc1ccccc1
inactive: growth inhibition [1] -4% | inhibition [2] 20% | inhibition [3] -4% | outcome [5] | outcome [6] | outcome [7] | outcome [8]
active: growth inhibition [4] 100%

Cc1cc(Nc2cccc(C(F)(F)F)c2)nc2ccc(NC(=O)c3ccc(=O)[nH]c3)cc12
inactive: inhibition [2] 21% | inhibition [3] 0% | outcome [5] | outcome [6] | outcome [7] | outcome [8]
active: growth inhibition [1] 60% | growth inhibition [4] 101%

CCN(CC)c1ccc(C(=O)Cn2ccc(=N)cc2)cc1
inactive: inhibition [3] 3% | outcome [5] | outcome [6] | outcome [7] | outcome [8]
active: growth inhibition [1] 64% | inhibition [2] 92% | growth inhibition [4] 84%

CC1CC(NCCCNc2cc(=O)c3ccccc3[nH]2)c2c1cc(Cl)c(Cl)c2Cl (stereo not given)
inactive: inhibition [2] 1% | inhibition [3] 3% | outcome [5] | outcome [6] | outcome [7] | outcome [8]
active: growth inhibition [1] 70% | growth inhibition [4] 98%

CCCc1cc(OC)c(CC2c3cc(O)c(Cl)cc3CCN2C)cc1OC (stereo not given)
inactive: inhibition [2] 19% | inhibition [3] -5% | outcome [5] | outcome [6] | outcome [7] | outcome [8]
active: growth inhibition [1] 99% | growth inhibition [4] 100%

COc1ccc2ncc(F)c(CCN3[C@@H]4CC[C@H]3CC(NCc3ccc5c(c3)OCCO5)C4)c2n1 (stereo not given in full)
active: growth inhibition [4] 102%
inactive: growth inhibition [1] 35% | inhibition [2] 27% | inhibition [3] -5% | outcome [5] | outcome [6] | outcome [7] | outcome [8]

COc1ccc(Br)cc1C1[C@@H]2C(=O)N(c3ccc(Br)cc3)C(=O)[C@@H]2C2(C(=O)O)CC(OCc3ccccc3)CN12 (stereo not given in full)
active: growth inhibition [1] 99% | growth inhibition [4] 104%
inactive: inhibition [2] 16% | inhibition [3] -2% | outcome [5] | outcome [6] | outcome [7] | outcome [8]

CN1CCN(CCCN(Cc2cccc(-c3ccc(CNC4CCCC4)cc3)c2)C(=O)CCC2CCCC2)CC1
active: growth inhibition [1] 84% | growth inhibition [4] 97%
inactive: inhibition [2] 16% | inhibition [3] -1% | outcome [5] | outcome [6] | outcome [7] | outcome [8]

Cc1c(C(=O)N2CCc3cc4nccc(N5CCN6CCC[C@H]6C5)c4cc32)cnn1-c1ccc(C#N)cc1
active: growth inhibition [4] 90%
inactive: growth inhibition [1] 27% | inhibition [2] 0% | inhibition [3] -3% | outcome [5] | outcome [6] | outcome [7] | outcome [8]

c1ccc2c(c1)CN(CC1CCOCC1)CC1(CCN(Cc3c[nH]c4cnccc34)CC1)O2
inactive: growth inhibition [1] 7% | inhibition [2] 21% | inhibition [3] -3% | outcome [5] | outcome [6] | outcome [7] | outcome [8]
active: growth inhibition [4] 99%

CCOC(=O)C1=C(C)NC(Cn2ccnc2)=C(C(=O)OCC)C1c1ccc(C(C)(C)C)cc1 (stereo not given)
inactive: growth inhibition [1] 33% | inhibition [2] 8% | inhibition [3] -10% | outcome [5] | outcome [6] | outcome [7] | outcome [8]
active: growth inhibition [4] 100%

Cc1ccc(NC(=O)Nc2ccc(Cl)c(C(F)(F)F)c2)cc1-c1ccc(C(=O)NCCN2CCOCC2)cc1
active: inhibition [2] 52% | growth inhibition [4] 98%
inactive: growth inhibition [1] 31% | inhibition [3] 0% | outcome [5] | outcome [6] | outcome [7] | outcome [8]

CCn1ccc2c(N3CCCS3(=O)=O)cc(C(=O)N[C@@H](Cc3ccccc3)[C@H](O)CNC(C)(C)c3cccc(OC)c3)cc21
active: growth inhibition [1] 98% | growth inhibition [4] 99%
inactive: inhibition [2] 20% | inhibition [3] -8% | outcome [5] | outcome [6] | outcome [7] | outcome [8]

Cc1ccccc1CN1CCCN(Cc2ccc(C(=O)Nc3ccc(C(C)(C)C)cc3)cc2)CC1
inactive: growth inhibition [1] 5% | inhibition [3] -1% | outcome [5] | outcome [6] | outcome [7] | outcome [8]
active: inhibition [2] 52% | growth inhibition [4] 89%

NS(=O)(=O)c1cncc(-c2ccc3nccc(-c4cn[nH]c4)c3n2)c1
active: growth inhibition [1] 100% | growth inhibition [4] 99%
inactive: inhibition [2] 33% | inhibition [3] -2% | outcome [5] | outcome [6] | outcome [7] | outcome [8]

C=C(C)CSc1nc2c(c(=O)n1CCc1ccccc1)C1(CCCC1)Cc1ccccc1-2
inactive: inhibition [2] 14% | inhibition [3] -5% | outcome [5] | outcome [6] | outcome [7] | outcome [8]
active: growth inhibition [1] 80% | growth inhibition [4] 101%

Cc1cccc(CN2CCCN(Cc3cccc(C(=O)Nc4ccc(C(C)(C)C)cc4)c3)CC2)c1
active: inhibition [2] 98% | growth inhibition [4] 89%
inactive: growth inhibition [1] 40% | inhibition [3] 4% | outcome [5] | outcome [6] | outcome [7] | outcome [8]
